Measured values reported in PubChem BioAssay AID1159580 (chemical genetic matrix, 2015).
Values joined by “and” are separate entries in the source; they are usually repeats but may differ in a detail not shown here. Identical values can stand only once. Out of some 5,500 compounds screened, about 2,000 (36%) were called active. Roughly 18% stayed inconclusive and do not appear here. Cut-off read from the data, not from the text of the source: active = normalized growth mostly below about 0.91 (no sharp cut-off); inconclusive = no clear call, values can overlap the other calls; inactive = mostly above about 0.92. Some of the results follow.

Test: chemical genetic growth profiling, strain panel (AID 1159580);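 note: tested at 20 µM; growth read once vehicle control cultures reached saturation at 30 °C; 1 = growth at the plate median or of vehicle wells; lower values mean less growth of the strain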
Details: S. cerevisiae deletion strains, growth OD

Measured: normalized growth

CC(C[N+](C)(C)C)OC(N)=O (centres undefined)
inactive: locus YAL013W, strain DEP1, stronger effect = lower value 0.991 | locus YAL021C, strain ccr4, stronger effect = lower value 1.05 | locus YAL026C, strain drs2, stronger effect = lower value 1.03 | locus YAL030W, strain snc1, stronger effect = lower value 1.02 | locus YAL040C, strain CLN3, stronger effect = lower value 1 | locus YBL061C, strain skt5, stronger effect = lower value 1.03 | locus YBR009C, strain hhf1, stronger effect = lower value 1.01 | locus YBR021W, strain FUR4, stronger effect = lower value 1.01 | locus YBR023C, strain chs3, stronger effect = lower value 1.03 | locus YBR171W, strain sec66, stronger effect = lower value 1.05 | locus YBR229C, strain ROT2, stronger effect = lower value 0.994 | locus YBR231C, strain swc5, stronger effect = lower value 1.01 | locus YBR279W, strain paf1, stronger effect = lower value 1.03 | locus YCL011C, strain gbp2, stronger effect = lower value 1.01 | locus YCL016C, strain dcc1, stronger effect = lower value 1.03 | locus YCL029C, strain bik1, stronger effect = lower value 0.988 | locus YCL061C, strain MRC1 (second series), stronger effect = lower value 1 | locus YCL061C, strain MRC1, stronger effect = lower value 1.01 | locus YCL069W, strain vba3, stronger effect = lower value 1.03 | locus YCR088W, strain abp1, stronger effect = lower value 1.03 | locus YDL005C, strain med2, stronger effect = lower value 1.01 | locus YDL035C, strain GPR1, stronger effect = lower value 1.04 | locus YDL040C, strain nat1, stronger effect = lower value 1.02 | locus YDL074C, strain BRE1, stronger effect = lower value 0.947 | locus YDL101C, strain DUN1, stronger effect = lower value 0.976 | locus YDL185W, strain tfp1, stronger effect = lower value 0.981 | locus YDL192W, strain arf1, stronger effect = lower value 0.983 | locus YDR001C, strain nth1, stronger effect = lower value 1.03 | locus YDR069C, strain doa4, stronger effect = lower value 1.01 | locus YDR101C, strain arx1, stronger effect = lower value 0.991 | locus YDR137W, strain rgp1, stronger effect = lower value 1.04 | locus YDR150W, strain NUM1, stronger effect = lower value 1.01 | locus YDR159W, strain sac3, stronger effect = lower value 0.982 | locus YDR162C, strain NBP2, stronger effect = lower value 1.02 | locus YDR195W, strain ref2 1 | locus YDR297W, strain sur2, stronger effect = lower value 1.02 | locus YDR318W, strain mcm21, stronger effect = lower value 0.985 | locus YDR334W, strain swr1, stronger effect = lower value 1.03 | locus YDR335W, strain msn5, stronger effect = lower value 1.03 | locus YDR363W, strain ESC2, stronger effect = lower value 0.974 | locus YDR388W, stronger effect = lower value 0.992 | locus YDR392W, strain spt3, stronger effect = lower value 0.962 | locus YDR502C, strain sam2, stronger effect = lower value 0.991 | locus YEL003W, strain gim4, stronger effect = lower value 1.01 | locus YEL037C, strain rad23, stronger effect = lower value 1.04 | locus YEL061C, strain CIN8 (second series), stronger effect = lower value 1.03 | locus YEL061C, strain CIN8, stronger effect = lower value 0.995 | locus YER002W, strain NOP16, stronger effect = lower value 1.02 | locus YER015W, strain faa2, stronger effect = lower value 1.02 | locus YER016W, strain bim1, stronger effect = lower value 1.02 | locus YER110C, stronger effect = lower value 0.972 | locus YER111C, strain swi4, stronger effect = lower value 1.04 | locus YER155C, strain BEM2 (second series), stronger effect = lower value 0.998 | locus YER155C, strain BEM2, stronger effect = lower value 0.986 | locus YER167W, strain BCK2, stronger effect = lower value 1.01 | locus YFR010W, strain ubp6, stronger effect = lower value 1.02 | locus YGL078C, strain dbp3, stronger effect = lower value 0.982 | locus YGL086W, strain mad1, stronger effect = lower value 0.984 | locus YGL167C, strain pmr1, stronger effect = lower value 1.04 | locus YGL173C, strain kem1, stronger effect = lower value 1.01 | locus YGL227W, strain vid30, stronger effect = lower value 1.02 | locus YGL240W, strain doc1, stronger effect = lower value 1.01 | locus YGL248W, strain PDE1, stronger effect = lower value 0.987 | locus YGL253W, strain hxk2, stronger effect = lower value 1.02 | locus YGR078C, strain PAC10, stronger effect = lower value 0.986 and 0.968 | locus YGR135W, strain pre9, stronger effect = lower value 0.987 | locus YGR229C, strain SMI1, stronger effect = lower value 1.03 | locus YGR252W, strain gcn5, stronger effect = lower value 1.04 | locus YHR013C, strain ard1, stronger effect = lower value 1.03 | locus YHR027C, strain rpn1, stronger effect = lower value 1.03 | locus YHR030C, strain SLT2, stronger effect = lower value 0.991 and 0.986 | locus YHR079C, strain IRE1 (second series), stronger effect = lower value 0.975 | locus YHR079C, strain IRE1, stronger effect = lower value 0.976 | locus YHR094C, strain hxt1, stronger effect = lower value 0.982 | locus YHR129C, strain ARP1, stronger effect = lower value 0.988 | locus YHR142W, strain chs7, stronger effect = lower value 1.04 | locus YHR200W, strain rpn10, stronger effect = lower value 0.987 | locus YIL066C, strain RNR3, stronger effect = lower value 1.01 | locus YIL073C, strain SPO22, stronger effect = lower value 1.04 | locus YIL125W, strain kgd1, stronger effect = lower value 0.979 | locus YIR030C, strain dcg1, stronger effect = lower value 0.976 | locus YJL092W, strain hpr5, stronger effect = lower value 1.02 | locus YJL095W, strain BCK1 (second series), stronger effect = lower value 1.05 | locus YJL095W, strain BCK1, stronger effect = lower value 0.985 and 0.982 | locus YJL115W, strain asf1, stronger effect = lower value 1.04 | locus YJL129C, strain trk1, stronger effect = lower value 1.04 | locus YJL134W, strain LCB3, stronger effect = lower value 0.989 | locus YJL154C, strain vps35, stronger effect = lower value 1.03 | locus YJL164C, strain tpk1, stronger effect = lower value 1.03 | locus YJL166W, strain qcr8, stronger effect = lower value 1.01 | locus YJL168C, strain set2, stronger effect = lower value 0.981 | locus YJL187C, strain SWE1 (second series), stronger effect = lower value 0.987 | locus YJL187C, strain SWE1, stronger effect = lower value 1.03 | locus YJR043C, strain POL32, stronger effect = lower value 1.05
